# Screens from PubChem BioAssay.
# BoNT-A LC inh2 = inhibitors of Botulinum neurotoxin A light chain protease; multiplex microsphere protease substrate cleavage, flow cytometry; inhibition, % at 10 µM; 360,000 tested, 0.17% active; AID 588499
# 3CLpro inhibitor = SARS-CoV 3CLpro protease inhibition; inhibition, % at 6 µM; recombinant SARS-CoV 3CLpro, quenched FRET peptide cleavage; 290,000 tested, 0.14% active; in the data active = inhibition above about 12%
# Anthrax LF prot = inhibitors of Bacillus anthracis lethal factor protease | P15917 | multiplex microsphere protease cleavage assay, LF | inhibition, % at 10 µM | 360,000 tested, 0.12% active
# Target sequence (P15917 whole entry, looked up): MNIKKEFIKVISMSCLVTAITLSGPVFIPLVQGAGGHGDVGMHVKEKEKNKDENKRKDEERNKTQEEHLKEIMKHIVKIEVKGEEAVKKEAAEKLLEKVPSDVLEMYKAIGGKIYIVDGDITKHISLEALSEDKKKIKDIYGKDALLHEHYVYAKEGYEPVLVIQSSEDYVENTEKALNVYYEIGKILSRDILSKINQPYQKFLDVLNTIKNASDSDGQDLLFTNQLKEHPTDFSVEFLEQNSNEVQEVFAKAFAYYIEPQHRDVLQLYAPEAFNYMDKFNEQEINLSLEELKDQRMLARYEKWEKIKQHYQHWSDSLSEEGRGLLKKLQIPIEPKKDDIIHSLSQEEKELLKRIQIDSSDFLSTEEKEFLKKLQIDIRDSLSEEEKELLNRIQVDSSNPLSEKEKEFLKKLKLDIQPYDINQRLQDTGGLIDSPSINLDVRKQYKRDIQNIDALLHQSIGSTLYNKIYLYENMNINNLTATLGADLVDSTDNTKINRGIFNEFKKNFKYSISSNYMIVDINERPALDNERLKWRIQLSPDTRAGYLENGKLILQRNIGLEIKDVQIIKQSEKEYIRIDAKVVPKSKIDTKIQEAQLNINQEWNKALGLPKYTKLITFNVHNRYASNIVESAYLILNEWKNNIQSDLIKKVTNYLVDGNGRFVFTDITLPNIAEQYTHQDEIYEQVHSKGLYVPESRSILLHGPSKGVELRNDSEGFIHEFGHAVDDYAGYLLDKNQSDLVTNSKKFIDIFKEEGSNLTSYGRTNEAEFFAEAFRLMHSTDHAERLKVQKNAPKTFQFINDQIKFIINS
# BoNT F protease = blocks Botulinum neurotoxin F light chain protease; inhibition, % at 10 µM; 360,000 tested, 0.22% active; Multiplex microsphere protease cleavage assay, flow cytometry; AID 588497; in the data active = inhibition above about 35%, passing the limit was not always enough; inconclusive = no clear call, values can overlap the other calls
# CCHF vOTU inh = CCHFV vOTU protease inhibition; 370,000 tested, 0.55% active; AID 651958; Pep-AMC fluorescence; inhibition, % at 11.5 µM; in the data active = inhibition above about 30%
# Bead autofluor = flagged as autofluorescent in microsphere protease counterscreen | compound autofluorescence counterscreen, microsphere flow cytometry; hits give high values | fluorescence intensity (concentration not given with the values) | 360,000 tested, 3.1% active; in the data active = fluorescence intensity above about 16000; inconclusive = no clear call, values can overlap the other calls
# A number is an active result; – = inactive; ? = inconclusive; · = no result shown. The list is not random: actives were taken first. Their share in the collection is about 3.9%. Rule as the data show it, unless noted: active = inhibition above about 30%; inconclusive = no clear call, values can overlap the other calls; inactive = below that.
SMILES,BoNT-A LC inh2,3CLpro inhibitor,Anthrax LF prot,BoNT F protease,CCHF vOTU inh,Bead autofluor
Cc1ccccc1-c1noc(C2CCCCC2)n1,?,–,–,–,–,22659
O=[N+]([O-])c1ccc(N2CCN(c3ccc(Cl)nn3)CC2)c(Cl)c1,–,–,–,–,–,20451
CS(=O)(=O)N(CC(=O)NC1CCCCC1)Cc1ccc(Cl)cc1,–,–,–,–,–,17256
Cc1cc(=O)oc2cc(OCC(=O)NCc3cccnc3)ccc12,–,–,–,–,–,23262
Cn1nc(NC(=O)CC(C)(C)CC(=O)O)c2ccccc21,–,–,–,–,–,–
COc1ccc(Cc2nc3ccc(C(=O)N(C)CC4COCCO4)cc3o2)cc1 (stereo not given),–,–,–,–,–,?
Nc1ccn([C@@H]2O[C@H](C(=O)NCC(F)(F)F)[C@@H](O)[C@H]2O)c(=O)n1,–,·,–,–,–,–
Cc1cc(C(=O)Nc2c(F)cc(F)cc2Br)c(C)o1,–,–,–,–,–,17675
Cn1c(-c2cc3c(C(F)(F)F)nn(C)c3s2)n[nH]c1=S,–,–,–,–,–,–
Cc1sc(NC(=S)NC(=O)c2ccc(C(C)(C)C)cc2)c(C#N)c1C,–,–,–,–,–,21363
COc1cc(NC(=O)c2noc3c2CCC3)c(OC)cc1Cl,–,–,–,–,–,19679
COc1ccccc1N1CCN(S(=O)(=O)c2cccs2)CC1,–,–,–,–,–,–
Cc1cc(NC(=O)CSc2nnc(CNc3cccc(C(F)(F)F)c3)n2Cc2ccco2)no1,–,–,–,–,–,17703
O=C(COC(=O)Cn1cnc2ccccc21)Nc1ccc(F)c(F)c1,–,·,–,–,–,–
COCCNC(=O)c1ccc(CS(=O)(=O)c2ccc(C)cc2)o1,–,–,–,–,–,22139
COc1ccc(C(=O)N2CCCC(C(=O)N3CCCCCC3)C2)cc1 (stereo not given),–,–,–,–,–,20377
CCN1CCC2(CC1)NC(CO)(CO)CO2,–,–,–,–,–,–
C=CC[C@@H](CC(=O)NCCO)C(=O)N[C@@H](C)COC(=O)[C@H](CC=C)CC(=O)OC(C)(C)C,–,·,–,–,–,–
O=C(COc1ccc(Cl)cc1Cl)NNC(=S)Nc1ccc(F)cc1,–,–,–,–,·,16581
COc1ccc(-c2ccc(SCC(=O)N3CCOCC3)nn2)cc1,–,–,–,–,–,22594
CC(=O)Nc1ccc(NC(=S)NC(=O)c2ccc([N+](=O)[O-])cc2)cc1,–,–,–,–,–,–
Cc1ccc(C(=O)Nc2ncc(Cc3ccccc3)s2)o1,–,–,–,–,–,24322
CCOc1cc(NC(=S)NCCCN2CCOCC2)c(OCC)cc1NC(=O)CC(C)C,–,–,–,–,–,22374
Nc1nnc(COc2cccc(C(F)(F)F)c2)s1,–,–,–,–,–,–
COc1ccccc1C(=O)Nc1c(C)n(C)n(-c2ccccc2)c1=O,–,–,–,–,–,22949
SMILES,BoNT-A LC inh2,3CLpro inhibitor,Anthrax LF prot,BoNT F protease,CCHF vOTU inh,Bead autofluor
O=C(NCc1cccc(F)c1)c1cccc2c1C(=O)c1ccc(N3CCCC3)cc1S2(=O)=O,–,·,–,–,·,–
CCOC(=O)C1CCCN(CCC(=O)Nc2ccccc2)C1 (stereo not given),–,–,–,–,–,?
Cc1nccn1CC(=O)c1ccccc1,–,·,–,–,–,–
CC(C)C(=O)Nc1cccc(NC(=S)NC(=O)c2ccccc2Cl)c1,?,–,?,–,–,?
CCOc1ccccc1NC(=S)NCc1ccco1,–,–,–,–,–,22578
COC(=O)CSc1cc(C)nc(NC(C)=O)n1,–,–,–,–,–,–
O=C(NCc1ccc2c(c1)OCO2)c1ccc(CN2CCOCC2)cc1,–,–,–,–,–,16861
CCc1ccc(N2CC(C(=O)Nc3cccnc3)CC2=O)cc1 (stereo not given),–,–,–,–,–,–
O=C1c2ccccc2C(=Nc2ccccc2)C1c1cccc(Br)c1 (stereo not given),–,–,–,–,–,21729
O=C(CN1CCOCC1)Nc1nc(-c2ccccc2)cs1,–,–,–,–,–,–
Cc1nc2sc(C(c3ccc(Cl)cc3)N3CC(C)OC(C)C3)c(O)n2n1 (stereo not given),–,–,–,35.9,–,–
Cc1nnc(SCc2ccc(F)cc2Cl)s1,–,–,–,–,–,19791
Cc1cc(C(F)(F)F)nc(SCC(=O)Nc2ccccc2)n1,?,–,–,–,–,22832
